# According to ChEMBL document CHEMBL3988442, “University of Dundee, Small-Polar-MMV Screening Library” (2021):
# Out of some 48,000 compounds screened, about 13,000 (27%) showed an effect of 50% or more. The list shows a part of the results.
# System: Wolbachia pipientis
# Assay: Anti-Wolbachia Cell-Based Screen
# Type: functional
# Set-up: scale not given: in the data most compounds retested in dose-response had high values
# Conditions: 5 µM
row,SMILES,Percent Effect [%]
1,CN(Cc1ccoc1)C(=O)C1CCN(C(=O)C2CCCC2)CC1,-1.17
2,Cc1nc(C)n(CC2CCCN2c2ncnc3sc(C)c(C)c23)n1 (stereo unspecified),109.1
3,Cc1cc(C)n(-c2ccc(CNCc3ccc(OC(C)C)cc3)cn2)n1,-13.05
4,O=C(NCC1CC1)Nc1cccc(N2CCN(CC3CC3)CC2)c1,0.3476
5,O=C1NCCCCC1NC(=O)C1(c2cccc(C(F)(F)F)c2)CC1 (stereo unspecified),-27.01
6,O=C(NCC1CC1)C1CCC2(CCN(C(=O)c3cccs3)CC2)O1 (stereo unspecified),94.19
7,O=C(Cn1cc(C(=O)O)ccc1=O)Nc1ccc(Cl)cc1F,21.2
8,CN1CCN(c2cc(CNC(=O)c3ccc(=O)n(C)c3)ccn2)CC1,6.282
9,COc1c(CNCc2ccccc2-n2ccnc2)c(C)nn1C,-0.9457
10,Cc1ccc(C(C)(O)CNC(=O)c2sccc2OC(F)F)o1 (stereo unspecified),-15.69
11,c1cc(CN2CCCC3(CCN(CC4CCCO4)CC3)C2)n[nH]1 (stereo unspecified),86.72
12,COCc1nc(C(=O)NS(=O)(=O)c2ccc(C)c(C)c2)cs1,-2.372
13,Cn1c(=O)n(C)c2nc(Br)c(CC(=O)c3ccccc3)n2c1=O,113.8
14,O=S(=O)(N1CCOCC1)N1CCCC(c2ccccn2)C1 (stereo unspecified),113
15,C=C/C=c1\c(=C/C)oc2c(NCc3ccccc3)nc(CC)nc12,112.6
16,OCCN(Cc1nc(-c2ccc3c(c2)OCO3)no1)CC1CC1,-12.91
17,CN1CCCc2ccc(S(=O)(=O)NC(=O)C3CC=CC3)cc21,-3.642
18,Cc1nn(C)c(Oc2cccc(F)c2)c1NC(=O)C1CCOCC1,12.99
19,Cc1ccc(CN2CCNC(C(=O)NC3CC3)C2)cc1C (stereo unspecified),34.83
20,Cc1occc1C(=O)N1CCC2(CCCN(Cc3cccs3)C2)C1.O=C(O)C(F)(F)F (stereo unspecified),-3.04
21,Cc1ccc(NC(=O)c2cc(S(=O)(=O)N3CCCCC3)c[nH]2)cc1F,1.173
22,O=C(CCSc1ccccc1F)NS(=O)(=O)c1ccc2c(c1)OCCO2,-3.97
23,O=C(c1cc(Cl)c2c(c1)OCO2)N1CCN(c2nccs2)CC1,-12.71
24,CC(c1cncs1)N(C)Cc1ccc(CCC(C)(C)O)cc1 (stereo unspecified),-1.575
25,COc1ccc2c(c1)CCCN2Cc1nc2c(cnn2C)c(=O)[nH]1,-6.912
26,O=C(Cc1cccs1)NCC1Cn2nnc(-c3ccoc3)c2CO1 (stereo unspecified),6.925

row,SMILES,Percent Effect [%]
1,O=C(NC1CCCN(c2ccc(OC(F)F)cc2)C1)c1ccon1 (stereo unspecified),12.05
2,CN(CCCc1nccn1C)C(=O)C1CCN(C(=O)C2CCC2)CC1,9.591
3,Cc1cc(=O)[nH]c(-n2nc(C)c(CCC(=O)NCc3ccco3)c2C)n1,133
4,O=C(CCC1CCCO1)NCCN1CCCCC1 (stereo unspecified),-10.6
5,COc1ccc(C(C)NCCc2ccc(NC(C)=O)cc2)c(OC)c1 (stereo unspecified),110.9
6,CC(C)(C)c1ccc2c(c1)CCN2C(=O)c1nc(=O)[nH][nH]1,2.994
7,CN(C)c1ncc2c(n1)CCCC2NC(=O)C1CC1 (stereo unspecified),13.73
8,CCN(Cc1nonc1C)C(=O)c1ccc(Br)o1,1.066
9,c1ccc(Cc2nc(C3CC3)nn2-c2ccc3c(c2)OCCO3)nc1,5.106
10,CCCN(CCC)S(=O)(=O)c1cc(NC(C)=O)ccc1C,31.01
11,Cc1ccc2c(c1)OCCCC2NC1CCN(C)CC1 (stereo unspecified),11.04
12,CCN(CC)CCCN1CCC(NC(=O)OC(C)(C)C)CC1,13.41
13,CN(c1ncc(C(N)=O)cc1Cl)C1CCC(c2ccccc2)CC1 (stereo unspecified),-13.88
14,CS(=O)(=O)NC1CCN(Cc2coc(-c3ccc(Cl)cc3)n2)CC1,11.26
15,CCN1CCC(CNC(=O)Nc2cccnc2OC)CC1,15.3
16,O=C(Nc1ccccn1)C1CCN(Cc2cc3c(cc2O)OCO3)CC1,98.75
17,CC(C)c1noc(CN2CCC(C3CCCCCN3S(C)(=O)=O)CC2)n1.Cl (stereo unspecified),5.236
18,CC1c2ncc(Cn3cncn3)n2CCN1CC1CCOCC1.O=C(O)C(F)(F)F (stereo unspecified),55.37
19,CC(C)[C@@H]1CN(Cc2ccccc2C#N)C[C@H]1C(=O)O,-3.453
20,O=C(c1ccc(-n2cccn2)nc1)N1CCCC(c2cnccn2)C1 (stereo unspecified),143.5
21,CCN1CC2(CCC1=O)CCN(Cc1nncn1C(C)C)CC2,3.317
22,O=C(c1cnn2c1OCCC2)N1CCC(Cc2ccccc2)CC1,143.8
23,O=C(Cc1ccc2c(c1)OCC2)Nc1nc[nH]n1,104.4
24,CC(C)C(NC(=O)c1nc(N2CCOCC2)ncc1Cl)c1cccs1 (stereo unspecified),8.573
25,CC(Cn1cccn1)NCc1csc(-c2ccc(F)cc2)n1 (stereo unspecified),3.098
